Measurements taken from PubChem BioAssay AID1422 (Emory University Molecular Libraries Screening Center, 2008).
Several values for one entry are separate records, joined by “and”; a condition that tells them apart may be missing. Identical values can stand only once. In all, about 260,000 compounds went through this assay and about 1,300 (0.5%) were called active. This is one part of a sample in which actives are shown more often than they occur.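 The calls were made as follows: active = percent inhibition above 40 after rounding to a whole number; inactive = the rest.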 Some compounds were tested as several samples or in several runs, with calls that do not always agree.

Biological target: Prostaglandin E2 receptor EP2 subtype (Homo sapiens) (UniProt P43116)
Sequence (P43116 whole entry, looked up): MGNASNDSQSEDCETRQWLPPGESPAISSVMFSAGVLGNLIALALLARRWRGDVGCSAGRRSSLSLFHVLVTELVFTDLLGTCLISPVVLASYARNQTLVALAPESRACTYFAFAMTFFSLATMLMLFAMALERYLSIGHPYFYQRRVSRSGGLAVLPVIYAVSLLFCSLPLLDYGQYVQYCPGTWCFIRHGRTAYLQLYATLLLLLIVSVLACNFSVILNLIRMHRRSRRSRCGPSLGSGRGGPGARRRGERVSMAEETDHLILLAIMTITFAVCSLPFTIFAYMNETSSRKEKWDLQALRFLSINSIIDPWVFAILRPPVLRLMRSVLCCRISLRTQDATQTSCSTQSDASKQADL
Experiment: blockers of PGE2-driven EP2 cAMP signalling – TR-FRET cAMP, C6 glioma cells, primary screen (AID 1422);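 also: rat C6 glioma host cells with rolipram phosphodiesterase inhibitor present; the protocol text gives 20 µM as final concentration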
Details: C6 glioma cells expressing human EP2, cAMP TR-FRET; at 25 µM; stronger effect = higher value; cells stimulated with saturating PGE2

inhibition, active:
CCOC(=O)c1c(-c2ccc(C)cc2C)csc1NC(=O)CSc1nnnn1C 44.2%, COC(=O)C1=C(C)NC2=C(C(=O)c3ccccc32)C1c1ccc(-c2ccc(C(=O)O)cc2)o1 (stereo not drawn) 42.5%, O=C(/C=C/c1ccc(Cl)c([N+](=O)[O-])c1)c1cccnc1 43.7%, C[C@H]1O[C@@H](CC(=O)O)Cc2c1c(O)c1c(O)cc(-c3cc(=O)c4c(=O)c5c(c(=O)c=4c3=O)C[C@H](CC(=O)O)O[C@@H]5C)c(O)c1c2O 41.5%, CC(=O)Nc1ccc(-c2csc(NC(=O)Nc3ccccc3)n2)cc1 55%, Cc1ccc2c(c1)C1CN(C)CCC1N2C(=S)Nc1ccc(OC(F)F)cc1 (stereo not drawn) 112%, CC1=CC(C)(C)N(C(=O)CSc2nnc(-c3ccccc3)o2)c2ccc(C)cc21 45.4%, COc1ccccc1CSc1ncc(-c2ccc([N+](=O)[O-])cc2)[nH]1 85.8%, ClC(Cl)(Cl)C(N1CCN(c2ccccc2)CC1)N1CCN(c2ccccc2)CC1 46.7%, O=C(Nc1ccccc1Cl)/C(Cl)=C(\Cl)S(=O)c1ccccc1 (stereo not drawn) 57.5%, Cc1cccc(C(=O)O)c1C[C@@H]1NCC[C@@H]2c3ccccc3N[C@@H]12 46%, O=C(c1ccc([N+](=O)[O-])cc1)[C@@H](Br)[C@@H](Br)c1ccnc2ccccc12 99.4%, O=C(O)[C@@H]1CS[C@]2(CCCN(Cc3ccccc3)C2)N1 46.7%, NC(N)=N/N=C/c1ccc(OCc2ccc(Cl)cc2Cl)cc1 97.3%, O=C(O)Cc1sc(-c2ccccc2)nc1-c1cccs1 43%, COc1ccc2[nH]c3cc4c(=O)c5cc(OC)ccc5[nH]c4cc3c(=O)c2c1 49.6%

inhibition, 15.7% (inactive) and 44.9% (active):
COc1ccccc1OCCNCC(O)COc1cccc2[nH]c3ccccc3c12 (stereo not drawn)

inhibition, inactive:
COc1ccc(C(=O)O/N=C(\N)Cc2ccc(Cl)cc2Cl)cc1OC 14.2%, CN(C)CCCNC(=O)C(=O)Nc1ccc2c(c1)OCO2 13.4%, COc1ccc(Cc2nnc(NC(=O)Cc3ccc(Cl)cc3)s2)cc1OC 9.47%, COc1ccc(C2=NNC(c3cccnc3)=Nc3ccc(Br)cc32)cc1OC 6.87%, Cc1ccc(SCCC(=O)Nc2cc(C)on2)cc1 1.47%, COc1ccccc1CNC(=O)C1CCN(c2cnccn2)CC1 9.64%, COc1ccc2[nH]c(=S)cc(C)c2c1 7.37%, CC(Nc1nc(N2CCN(CCO)CC2)nc2ccccc12)c1ccccc1 (stereo not drawn) 7.4%, CC(=O)Nc1cccc([N+](=O)[O-])c1 3.91%, CCCC(NC(=O)c1csc(C(C)=O)c1)c1ccc2c(c1)OCCO2 (stereo not drawn) 9.91%, COc1ccc(-c2cc(C(F)(F)F)nc(SCCC(=O)N3CCCCC3C)n2)cc1 (stereo not drawn) 12.1%, CCn1cc(C(=O)N2CCC(n3c(C)nc4sc(C)c(C)c4c3=O)CC2)cn1 -0.97%, Cc1nc2c(c(=O)[nH]1)CCN(C(=O)Cn1c3ccccc3c3ccccc31)C2 7.09%, COc1cccc(/C=N/Nc2ncc(C(F)(F)F)cc2Cl)c1O 4.36%, Cc1ccc(N(CC(=O)N2CCC(C(N)=O)CC2)S(C)(=O)=O)cc1C 15.2%, COc1cc(/C=N/Nc2nc3ccccc3s2)ccc1O 16.7%, CC(C)(C)NCC(O)COc1cccc2[nH]c(=O)[nH]c12 (stereo not drawn) 13.5% and 12.7%, COc1ccc(N(Cc2cc3cc(OC)ccc3[nH]c2=O)S(C)(=O)=O)cc1 6.17%, O=C(CSc1nnc(-c2ccccc2)o1)N1CCOCC1 8.71%, CCOc1ccc2nc(SCC(=O)Nc3ccc(OC)cc3)sc2c1 6.3%, O=C(NCc1noc(-c2ccccc2)n1)c1cc(-c2ccccn2)n[nH]1 4.63%, COc1cc(C=C2C(=O)OC3(CCCC3)OC2=O)ccc1OCc1ccccc1F 13.4%, Cc1ccc(C)c(N2C(=O)c3cccc4c(N(C)C)ccc(c34)C2=O)c1 8.88%, COCCn1c(N2CCCC2)nc2c1c(=O)n(C)c(=O)n2C 7.42%, CC1=CC(C)(C)N(C(=O)CSc2nccn2C)c2cc(C)ccc21 17.5%, Cc1sc(NC(=O)Cn2c(=O)sc3ccccc32)c(C#N)c1C 7.54%, Clc1ccc(Nc2ncnc3c2nnn3Cc2ccccc2)cc1 7.31%, Cn1c(=O)c2cc(S(=O)(=O)NC3(c4ccccc4F)CC3)ccc2n(C)c1=O 10.9%, CC(Nc1nc(N2CCOCC2)nc2ccccc12)c1ccccc1 (stereo not drawn) 7.73%, CC1CCN(C(=O)CSc2nc3ccccc3n2Cc2ccccc2)CC1 11.6%, Cc1ccc(NC(=S)NC(=O)/C=C/c2ccc(Cl)cc2)cc1 5.92%, COc1ccccc1NC(=S)N(Cc1cc2cccc(C)c2[nH]c1=O)CC1CCCO1 (stereo not drawn) 15.9%, Cc1ccc(C(=O)C2=C(O)C(=O)N(Cc3ccccc3)C2c2ccncc2)o1 (stereo not drawn) 17.6%, COc1ccccc1N=C1Sc2nc3cc4c(cc3cc2CN1CC1CCCO1)OCO4 (stereo not drawn) 9.09%, COc1ccc(C2(O)CCN(CCN3CCCCC3)CC2)c(OC)c1 12.5%, Cn1c(=O)c2c([nH]c(=O)n2Cc2cccc3ccccc23)n(C)c1=O 11.4%, CCCc1[nH]nc2c1C(c1c(C)nn(-c3ccccc3)c1Cl)C(C#N)=C(N)O2 (stereo not drawn) 25.4%, CC(C)n1c(SCC(=O)N(Cc2ccccc2)C(C)(C)C)nc2c1c(=O)n(C)c(=O)n2C 9.83%, Cc1sc2nc(C(C)C)nc(SCC(=O)NCc3ccccc3)c2c1C 4.54%, COC(=O)c1ccc(Cn2nc([N+](=O)[O-])c(Cl)c2C)cc1 12.7%, COc1ccc2c(c1)N(C)/C(=c1\s/c(=C3\SC(=S)N(C)C3=O)n(C)c1=O)S2 17.4%, O=C(NC1CCN(Cc2ccccc2)CC1)c1c(F)cccc1F 2.64%, Cc1cccc2c(=O)c(C(=O)NN)c[nH]c12 5.35%, CCOc1ccc(NC(=S)N(CCO)Cc2cc3c(C)cc(C)cc3[nH]c2=O)cc1 6.48%, COc1ccccc1NC(=O)CSc1ncnc2sc3c(c12)CCC(C)C3 (stereo not drawn) 15.3%, COc1ccccc1CNS(=O)(=O)c1ccc(S(=O)(=O)N2CCC(C)CC2)cc1 4.43%, COC(=O)c1c(NC(=O)Cc2cccs2)sc(C(=O)Nc2cccc(Cl)c2)c1C 8.6%, CC1(C)CC2CC(C)(CN2C(=O)c2ccc(Cl)cc2)C1 (stereo not drawn) 13.4%, COc1ccccc1OCC(O)Cn1c(=N)n(C)c2ccccc21 (stereo not drawn) 8.65%, Cc1ccccc1NC(=S)Nc1cccc([N+](=O)[O-])c1 10.2%, CCOc1ccc(C2C(C(=O)c3ccco3)=C(O)C(=O)N2CCOC)cc1OC (stereo not drawn) 8.68%, Cc1cc(NC(=O)COC(=O)COc2ccc(Cl)cc2C)c([N+](=O)[O-])cc1C 5.32%, Cc1nn(CCC(=O)NC2(c3ccccc3)CCCC2)c(C)c1C 7.61%, COC(=O)C(C)NC(=O)COc1ccc2ccccc2c1 (stereo not drawn) 8.28%, Cc1nc(NC(=O)c2sc3nc4c(C)cccc4cc3c2N)sc1C 19.7%, CCOC(=O)c1cnc2c(c(C)nn2CC)c1Cl 4.46%, COc1cc(C2C(C(=O)c3ccc(C)o3)=C(O)C(=O)N2Cc2cccnc2)ccc1O (stereo not drawn) -0.43%, Cc1cccc2cc(CN(Cc3ccco3)S(=O)(=O)c3cccc4nsnc34)c(=O)[nH]c12 24.1%, CCn1cc(/C=C/c2nc3ccccc3c(=O)n2C)c2ccccc21 16.1%, CCC(c1nnnn1C(C)(C)C)N(Cc1ccccc1)Cc1cc2ccc(C)cc2[nH]c1=O (stereo not drawn) 5.18%, CCn1c(=O)n(CC)c2cc(CN(Cc3ccc(C)s3)CC(C)O)ccc21 (stereo not drawn) 1.95%, COc1ccc2[nH]c(=O)c(CN(CCCN(C)C)C(=S)Nc3ccccc3)cc2c1 9.95%, CCOc1ccc(OCC)c(NC(=O)CSc2nc3cc4c(cc3cc2C)OCO4)c1 15.2%, Cc1nn(CC(=O)Nc2cccc3ncccc23)c(=O)c2ccccc12 6.79%, COc1cc(C)c(CNC(=O)c2cccc(-n3cnnc3)c2)cc1C(C)C 4.98%, COc1ccccc1CSc1nc2ccccc2[nH]1 -5.57%, COc1ccc(OCCCC(=O)Nc2nc(-c3ccc(OC)cc3)cs2)cc1 12.9%, CCOC(=O)c1cnc2[nH]c3ccccc3n2c1=O 4.64%, CCc1nnc(NC(=O)CSc2nnnn2-c2ccc(F)cc2)s1 7.48%, COC(=O)c1ccccc1NC(=O)CSc1nnc2c(C)cc3cc4c(cc3n12)OCCO4 7.88%, O=C(Nc1ccc2oc(-c3cccnc3)nc2c1)c1cccc2ccccc12 10.6%, COc1ccc(-n2nnnc2SCC(=O)Nc2ccc(N(C)C)cc2)cc1 8.77%, CC(C)C(NC(=O)OCc1ccccc1)C(=O)OCC(=O)N1C(C)CCCC1C (stereo not drawn) 12.2%, Oc1ccccc1-c1nc2cnccn2c1NCc1ccccc1 9.33%

inhibition, 41.7% (active) and 7.71% (inactive):
CN(C)c1ccc(C=C2C(=O)OC3(CCCC3)OC2=O)cc1

inhibition, 64.2% (active) and 20.1% (inactive):
Cc1ccc2nc(-c3ccc(SCC(=O)Nc4cc(C)on4)nc3)[nH]c2c1
